The full ranking holds about 33,000 sequences; the median of “E-score (-0.5 to 0.5)” is about -0.054, and the highest 2% start at about 0.35. This is one part of a sample in which the highest values are shown more often than they occur.
These sequences were tested against T1, Stb5 (UniProt P38699) (assay: PBM E-score (8-mer binding enrichment) (E-score (-0.5 to 0.5)); higher = stronger / more preferred TF binding). Settings: protein concentration: 200 nM; construct: GST-full length.
T1 sequence: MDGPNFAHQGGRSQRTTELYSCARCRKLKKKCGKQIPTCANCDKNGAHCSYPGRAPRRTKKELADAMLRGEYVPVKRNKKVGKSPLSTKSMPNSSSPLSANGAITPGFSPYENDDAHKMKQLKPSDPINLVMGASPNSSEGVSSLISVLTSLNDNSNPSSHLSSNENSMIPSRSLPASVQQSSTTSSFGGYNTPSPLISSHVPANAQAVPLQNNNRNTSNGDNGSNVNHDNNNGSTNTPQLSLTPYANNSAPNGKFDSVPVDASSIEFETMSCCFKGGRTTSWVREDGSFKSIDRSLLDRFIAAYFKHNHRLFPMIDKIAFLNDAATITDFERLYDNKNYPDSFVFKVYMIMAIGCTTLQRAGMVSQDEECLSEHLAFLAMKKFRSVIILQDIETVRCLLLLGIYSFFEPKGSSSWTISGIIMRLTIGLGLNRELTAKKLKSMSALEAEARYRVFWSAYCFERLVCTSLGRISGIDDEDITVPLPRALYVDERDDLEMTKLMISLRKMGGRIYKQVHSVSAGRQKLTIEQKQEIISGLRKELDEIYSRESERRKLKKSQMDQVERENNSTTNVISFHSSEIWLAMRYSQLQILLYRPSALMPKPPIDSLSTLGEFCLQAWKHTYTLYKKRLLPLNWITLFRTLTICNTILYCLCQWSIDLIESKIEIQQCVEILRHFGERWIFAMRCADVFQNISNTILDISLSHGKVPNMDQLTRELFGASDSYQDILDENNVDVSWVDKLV
Description: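 Universal 'all 10-mer' protein binding microarrays (Agilent AMADID 015681) probed with GST-tagged S. cerevisiae TFs (full-length or DBD) made by in vitro transcription/translation (PURExpress), about 100-200 nM. Bound TF was detected with fluorescent anti-GST. Each ungapped 8-mer (which stands for itself and its reverse complement) is scored by the PBM enrichment score (E-score), a modified Wilcoxon-Mann-Whitney statistic from -0.5 to +0.5, computed with the Universal PBM Analysis Suite. Scale: above 0.35 generally sequence-specific binding.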

Sequence	PBM E-score
GCCGCTAC	0.39
AATCCGAC	0.257
CGGTGGTA	0.441
CCCGCCGA	0.345
AGGCGGAT	0.0922
ACGGCGAT	0.362
CGACGGTA	0.352
ACCGCCCC	0.367
AATGACCA	-0.133
ACGGCGAC	0.264
AGTACCGG	0.367
AATGTAGT	-0.128
CAAGATGA	-0.286
CACCGGAA	0.293
AGGGGCGA	-0.0945
ACTTTGGG	-0.0994
CAAGAAGG	-0.193
CTAGCGTC	0.0861
CCGTATCA	0.145
AACCCCCA	-0.0755
ATAGCACG	-0.0126
AAGACCGC	0.443
ACTCCGCA	0.259
AGATCCAT	0.0463
CCTCGGTA	0.223

Sequence	PBM E-score
ACGCCGGG	0.306
CGGGCGGC	0.308
CGGCATGA	0.367
CGGATCCG	0.124
CAACACCA	-0.1
CGGTCCTA	0.448
TGGACTAA	-0.0846
AAGTCTGC	-0.211
AAATGCCC	0.0775
CTGGCCAC	-0.199
GGTGTTAC	0.4
CCGCTCGA	0.328
GTGGTCAA	-0.291
GACACCAA	-0.124
AAGCCCGG	0.411
ACGACGGA	0.227
CACCCCGA	0.325
CGAGCGGC	0.318
TTTCAAAA	-0.0616
CACCGCGG	0.419
CCGATGAC	0.301
CTAATCCA	-0.106
ATGTCCTG	-0.0717
CGCGGTTA	0.37
CGCGGTGA	0.359

Sequence	PBM E-score
GTCCGAAA	0.259
CGGTGCCA	0.414
ATAAATCG	0.0618
CCTGCTGA	-0.216
GCACGTGA	-0.337
AAGCTGAA	-0.152
ATACCGAA	0.242
ACAAGTGT	-0.136
AACGGAGT	0.378
ACGCCGTA	0.204
ATGAACGA	-0.0854
ACTCCGCC	0.384
AGGGGTAA	-0.249
GCGGTGCA	0.259
CACGGTGC	0.306
CACGCCTG	-0.158
CATGCCGG	0.344
CCGGTGAC	0.292
CTCCGACC	0.375
CACCGACC	0.418
ATTCCTTC	-0.0881
ATCGCCGA	0.387
GAGATACC	0.168
GGGGGACA	-0.187
CTCTCCGA	0.00777

Sequence	PBM E-score
AGCCGCCT	0.0174
ACCGACGC	0.306
CGCGGGGA	0.305
TATGTCCA	0.133
CATGACCA	-0.378
ACACCGCA	0.44
CGGACCAG	0.0937
CAATTCGC	0.0656
GACACCTC	-0.0935
AAGATACG	-0.0742
CTCCTCTC	-0.308
ACCTCCGA	0.364
ATCTCCCG	0.124
CAACACCG	0.408
CCGCCGCG	0.363
CGTTAACC	0.0895
CAGCGTAG	-0.0828
ATCAAAGA	-0.248
TGTATTAA	-0.0825
TCTTTACA	-0.117
CCGTCCGC	0.292
ACCCCGAA	0.37
GCCGTTCC	0.202
CCAATTCA	-0.261
ATAGCGCG	0.0127

Sequence	PBM E-score
CAGGTTAA	-0.0457
CGGGACTC	0.184
AGGGTGTC	-0.106
ACGGACCA	0.237
AGGCGGAG	0.356
CCCGACCC	0.247
ATGAAAGC	-0.0893
GTCCGACA	0.403
GGGTCTCA	0.00241
ACGGAGCC	0.263
ATCGGACC	0.398
TACCCACA	-0.228
TAGTCCGA	0.309
CAGACCGC	0.272
ATCCCCCC	-0.0842
AGCCGGCA	0.256
CCTCCGTC	0.195
TAGTCGAA	-0.0837
CAAGATGG	-0.13
CCGCCAGC	0.356
ACCGCCGA	0.405
GACAACTA	-0.06
GAAACCCC	0.353
CACCGTAC	0.213
AGCCCGCT	0.317

Sequence	PBM E-score
CCCGACTA	0.312
GCCTTCGA	-0.137
TAGTGGCA	-0.0544
CCGCGGAA	0.265
AGTCGGTG	0.385
GGGGGAAA	0.165
ACTCGACT	-0.224
AATCCCCT	-0.165
AACGGCGT	0.348
CGGGTTTC	0.273
ATAGAAGA	-0.05
AACGGTGT	0.425
GATGCCGA	0.332
AATCTCCG	0.423
ACCGCGAT	0.346
CAGCGGGC	0.224
ATAGCCCA	-0.245
TAGCGGCA	0.372
ATCCTATA	-0.0861
AGTCTCCG	0.264
AAGGCCGG	0.407
ACGGATAG	-0.0573
GGCTCCGA	0.0871
CGAATTGA	-0.12
CGTTACCA	-0.112

Sequence	PBM E-score
TCAGCTAA	-0.245
ACTGGCGC	-0.0545
AAACCGCC	0.302
ACTATCCA	0.0766
GGGCGGAA	0.241
GTCCACGA	-0.134
ACCACCGA	0.357
CCAGAGGG	-0.0691
CGGGGTCA	0.441
AGAGTGAT	-0.258
GGCCACGA	0.111
CCTGTGAC	-0.0962
AGGTCCTA	0.0577
ACCCCCCT	-0.245
GGGGGTCA	-0.125
AGTGCCAC	-0.251
AACCCGCG	0.231
ATACCGCG	0.33
ATTCGCCC	0.125
GGACGGAA	0.133
AAACCTCT	0.015
CTCCGAGA	0.187
AGGTGCGC	0.0592
CCGACCGC	0.284
AGAACCAC	0.0238

Sequence	PBM E-score
ACAATTCG	-0.00889
GTTACTTA	0.0421
ACCTCTAT	-0.163
ATAAGGCG	-0.00531
ACCGATAG	0.167
CAACCCGC	0.169
ATACCCCG	0.392
AGGTCCGA	0.412
ATTACCCC	0.362
GTCGGGGA	0.382
GCTGGAAA	-0.0514
ATACACCA	-0.0712
CCGCGCGC	0.281
AAGCCCAT	-0.0309
GAGGCCGC	0.322
CTCCCTAC	-0.0607
CAGCCATA	-0.263
GACTATAC	0.0897
CACGGACA	0.211
CCTGATCA	-0.0914
AAAGAGAA	-0.00974
AGCGGCGA	0.317
ATGCCGAC	0.386
CACCGCAG	0.344
CGCTAGAG	0.0369

Sequence	PBM E-score
CTCTACCC	-0.316
ACTAGACA	-0.184
CACCGCTG	0.405
ACGCCGCA	0.354
GGGCCGAC	0.355
CAATACCG	0.332
CGCGGTAG	0.249
AGCCGACG	0.232
TCGCTAGA	-0.243
AGACCGCC	0.364
AATCGGAG	0.263
CGAAGTTC	-0.147
AGTCGGGC	0.312
GATTAGTA	0.0787
CTCGGGGA	0.0793
AATACTGA	-0.19
CTTGTGGC	-0.163
AAGCGTGC	-0.171
CACAGCGG	0.286
CCGCTACA	0.262
AGCGGTAG	0.204
CTCGGTGA	0.244
CACTCCGC	0.307
ATTGAAAT	-0.0501
GGAGCCAA	0.00764

Sequence	PBM E-score
CACCGATA	0.351
CGAACCCG	0.103
TAAGCGGA	0.209
CTTGTCTA	-0.11
AGTGCCGG	0.407
AAACCCCG	0.476
TAATAAGA	0.0281
AAAGTATG	-0.172
CGGTGAAA	0.41
CCCGGGTC	0.352
CGACTTAC	0.0696
AGCCGCTG	0.14
ACCCGCTA	0.0951
CTTGCCAC	-0.0929
CACACCAC	-0.199
TCCCGCCA	0.205
ACGGCAAT	0.377
CACACCGC	0.394
ACGGTGAC	0.297
AATTACCC	0.0888
AATGTCCG	0.438
CATCGACG	0.0157
ACCTTAAT	0.0412
AGAGTTAA	-0.131
AGCCCGCG	0.334

Sequence	PBM E-score
CTCTTATC	-0.11
TCACCGAA	0.217
GATATAGA	-0.162
CGCAATAC	-0.0062
GACCATCA	0.0409
ACCCCCGA	0.371
AAACAGAG	-0.197
CGCCGGCC	0.391
CGGATTTA	0.452
AGGGGCTA	-0.0747
CGGCATGC	0.273
AACACTGT	-0.22
AAGCACCG	0.457
GGTGGACA	0.00374
AGACTTAC	-0.161
AACGCCCG	0.24
CGAGTTTC	-0.0887
CGCCCGAC	0.33
ATTGTCCC	0.0499
GAATTAAC	-0.0887
CATCGGGG	0.313
GGCGGAAA	0.227
GTACCGAA	0.145
ACCGTGGC	0.0612
ATAAAGCC	0.359

Sequence	PBM E-score
ACGGGGCA	0.159
AGGTCCAA	-0.167
AAACCCCA	0.0234
AGGCCCGA	0.314
AGGGCTTA	0.12
AACCCGTC	0.183
AAACCCCC	0.263
CACGGACC	0.241
AAGTCCTC	-0.066
ATGGCTTA	-0.119
AATCGGGC	0.209
AGCTCCGA	0.405
CGGCGCGC	0.275
CGGCGCCG	0.309
GAATCCGC	0.0516
ATGCCTTA	-0.338
CGCCGACC	0.345
GTGGCACA	-0.325
CACCGCAA	0.368
AAGTCCAT	0.0307
AGGCGATC	-0.302
ACGAGAAA	-0.0778
ACTCGGTA	-0.00538
CACTGCTC	-0.117
AAATTCGA	0.0745

Sequence	PBM E-score
AGACCGAT	0.272
AAGGTCCG	0.442
CGGGGATA	0.478
ATTCACAC	-0.136
CCCGACAC	0.34
GCGCGGCA	0.237
CAAGGCTG	-0.26
GGAACCCC	0.19
GGTTCCGA	0.126
GCTGCTAA	0.122
CTTTTATC	0.161
GTGTCGGA	0.357
CGAAGGAA	-0.188
ACGCCTAT	-0.198
AGGTCCGG	0.382
ACCAGACA	-0.0752
ACCACCGC	0.391
CGGCGGTC	0.355
CACCGTCC	0.407
GCCCCGCC	0.403
AATCTGTG	-0.207
GGAGTTAA	0.398
CAGTTATG	0.143
TGGTGACA	0.0421
CTGACCGA	-0.0342

Sequence	PBM E-score
CTCCTGTC	-0.26
GAACAGCC	-0.134
GACCACAC	-0.152
ATCCCGAT	0.238
ACTTGCAA	-0.00221
CTTGGGCA	-0.0874
AGCGGGGC	0.356
AAAGCGCG	0.121
CGGTAGTC	0.18
GGGTCCCA	-0.0448
AAACCCCT	0.153
AATCACCA	-0.0307
GTCCTCTA	-0.159
AACCCGCT	0.222
CCCATGCC	0.0152
CAGGTGTA	-0.204
AGCCTTAA	-0.0403
GACCGAAC	0.145
AAGACCGA	0.414

Source: the supplement of paper PMC3334620
